Test results from PubChem BioAssay (Tox21).
Where “and” joins values, the source holds several entries; their conditions need not be identical. Equal entries are not always repeated. Results filed as inconclusive are left out. Entries that show only a call come without a potency. Calls of active or inactive are those of the source. Unless noted, calls come from the whole dose curve; as a rule, active = well fitted curve in the direction sought with a large enough effect in the repeat runs; inconclusive = weak or mixed curves; inactive = no such curve, though single readings can be large; an effect the other way counts as inactive or inconclusive.

How the values were obtained:
[1] = qHTS assay to identify small molecule antagonists of the glucocorticoid receptor (GR) signaling pathway - cell viability counter screen (AID 720693); note: nearly all actives have a fitted effect of over 55% in size; note: potency is the fitted concentration of half-maximal effect
[2] = qHTS assay for identifying genotoxic compounds that show differential cytotoxicity against isogenic chicken DT40 cell lines with known DNA damage response pathways - wild type cell line (AID 743012); note: nearly all actives have a fitted effect of over 60% in size; note: potency is the fitted concentration of half-maximal effect
In short: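 Using parental DT40 (300 cells/well), compounds delivered in DMSO incubate 40 h at 37 C/5% CO2. CellTiter-Glo reagent then stands 30 min at room temperature, and luminescence gives cell viability.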

[3] = qHTS assay for identifying genotoxic compounds that show differential cytotoxicity against isogenic chicken DT40 cell lines with known DNA damage response pathways - Rev3 mutant cell line (AID 743014); note: nearly all actives have a fitted effect of over 55% in size; note: potency is the fitted concentration of half-maximal effect
[4] = qHTS assay for identifying genotoxic compounds that show differential cytotoxicity against isogenic chicken DT40 cell lines with known DNA damage response pathways - Rad54/Ku70 mutant cell line (AID 743015); note: nearly all actives have a fitted effect of over 60% in size; note: potency is the fitted concentration of half-maximal effect
[5] = qHTS assay to identify small molecule antagonists of the androgen receptor (AR) signaling pathway - cell viability counter screen (AID 743033; note: nearly all actives have a fitted effect of over 45% in size; note: potency is the fitted concentration of half-maximal effect)
[6] = qHTS assay to identify small molecule antagonists of the androgen receptor (AR) signaling pathway using the MDA cell line - cell viability counter screen (AID 743041; note: nearly all actives have a fitted effect of over 45% in size)
In short: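 MDA-kb2 AR-luc cells (MMTV-luciferase, AR/GR responsive) treated with compounds plus R1881 agonist for 16 h at 37C. CellTiter-Fluor added at 15.5 h; fluorescence read after 30 min in the same wells.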

[7] = qHTS assay to identify small molecule antagonists of the thyroid receptor (TR) signaling pathway - cell viability counter screen (AID 743064); note: nearly all actives have a fitted effect of over 50% in size; note: potency is the fitted concentration of half-maximal effect
In short: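 GH3.TRE-Luc rat pituitary cells dosed after 4 hr plating, co-stimulated with T3 at 1 nM final, incubated 23.5 h at 37 C. Viability measured in the same wells by CellTiter-Fluor fluorescence after 30 min further at 37 C.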

[8] = qHTS assay to identify small molecule antagonists of the thyroid receptor (TR) signaling pathway (AID 743065); note: nearly all actives have a fitted effect of over 55% in size; note: potency is the fitted concentration of half-maximal effect
In short: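 GH3.TRE-Luc rat pituitary cells (two TREs driving luciferase) were dosed with compound, then stimulated with 1 nM T3 (final) for 23.5 h at 37 C. ONE-Glo luminescence was the read-out, with CellTiter-Fluor fluorescence as the cytotoxicity counter-screen.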

[9] = test system: thyroid hormone receptor (rat, GH3 cells); test: qHTS assay to identify small molecule agonists of the thyroid receptor (TR) signaling pathway (AID 743066; calls by dose curve)
[10] = biological target: Estrogen receptor (Homo sapiens) (UniProt P03372); test: qHTS assay to identify small molecule antagonists of the estrogen receptor alpha (ER-alpha) signaling pathway (AID 743069; active = well fitted curve in the direction sought with a large enough effect in the signal ratio in the repeat runs, not every such curve was filed as active; the % refers to the signal ratio; note: potency is the fitted concentration of half-maximal effect)
In short: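 HEK293 ER-alpha-UAS-bla GripTite cells, held overnight in 2% charcoal-stripped FBS, 5,000 cells/well, preincubated 4 h, then compound plus 17beta-estradiol for 18 h at 37C. Beta-lactamase read by LiveBLAzer B/G FRET substrate, 2 h at room temperature.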

[11] = qHTS assay to identify small molecule antagonists of the estrogen receptor alpha (ER-alpha) signaling pathway - cell viability counter screen (AID 743074; calls by dose curve;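 note: HEK293 cells carrying ER-alpha-UAS-bla reporter stimulated with 17beta-estradiol; nearly all actives have a fitted effect of over 45% in size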)
[12] = biological target: Estrogen receptor (Homo sapiens) (UniProt P03372); test: qHTS assay to identify small molecule agonists of the estrogen receptor alpha (ER-alpha) signaling pathway (AID 743075; calls by dose curve)
[13] = biological target: Estrogen receptor (Homo sapiens) (UniProt P03372); test: qHTS assay to identify small molecule agonists of the estrogen receptor alpha (ER-alpha) signaling pathway using the BG1 cell line (AID 743079); note: nearly all actives have a fitted effect of over 20% in size; note: potency is the fitted concentration of half-maximal effect
[14] = qHTS assay to identify small molecule antagonists of the estrogen receptor alpha (ER-alpha) signaling pathway using the BG1 cell line (AID 743080; calls by dose curve;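 note: BG1 cells stimulated with 17beta-estradiol alongside compound; series mostly up to about 70 µM; nearly all actives have a fitted effect of over 25% in size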)
In short: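 Luminescence from a 4×ERE-luciferase reporter in BG1-Luc-4E2 cells served as read-out. Cells, pre-cultured 5 days in stripped-serum phenol-red-free medium, were exposed to compound with 17beta-estradiol co-stimulation for 21.5 h at 37 C.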

[15] = qHTS assay to identify small molecule antagonists of the estrogen receptor alpha (ER-alpha) signaling pathway using the BG1 cell line - cell viability counter screen (AID 743081);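 note: compound given together with 17beta-estradiol as the ER stimulus; series mostly up to about 70 µM; nearly all actives have a fitted effect of over 45% in size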
Aromatase (Homo sapiens) = Aromatase (Homo sapiens) (UniProt P11511); test: qHTS assay to identify aromatase inhibitors (AID 743083); note: nearly all actives have a fitted effect of over 55% in size; note: potency is the fitted concentration of half-maximal effect
[16] = biological target: Androgen receptor (Homo sapiens) (UniProt P10275); test: qHTS assay to identify small molecule agonists of the androgen receptor (AR) signaling pathway (AID 743036; active = well fitted activation curve with a large enough effect in the signal ratio in the repeat runs, with a control signal flat, not every such curve was filed as active; the % refers to the signal ratio)
In short: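 AR-UAS-bla HEK293 cells, plated 4 h before dosing, were treated with compound for 16 h at 37C. beta-Lactamase reporter read after 2 h with LiveBLAzer B/G FRET substrate at room temperature.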

[17] = biological target: Androgen receptor (Homo sapiens) (UniProt P10275); test: qHTS assay to identify small molecule agonists of the androgen receptor (AR) signaling pathway using the MDA cell line (AID 743040; note: nearly all actives have a fitted effect of over 20% in size)
In short: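 MDA-kb2 breast carcinoma cells carrying MMTV-luciferase (responsive to AR and GR), plated 5 h then treated 16 h with compounds at 37C, 0% CO2. Read-out was ONE-Glo luminescence after 30 min at room temperature.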

[18] = biological target: Androgen receptor (Homo sapiens) (UniProt P10275); test: qHTS assay to identify small molecule antagonists of the androgen receptor (AR) signaling pathway using the MDA cell line (AID 743042; note: nearly all actives have a fitted effect of over 55% in size; note: potency is the fitted concentration of half-maximal effect)
In short: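 MDA-kb2 breast carcinoma cells carrying MMTV-luciferase (AR/GR responsive) were co-treated with compounds and the agonist R1881 for 16 h at 37C. Inhibition read as ONE-Glo luminescence; CellTiter-Fluor fluorescence measured in parallel for cytotoxicity.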

[19] = biological target: Androgen receptor (Homo sapiens) (UniProt P10275); test: qHTS assay to identify small molecule antagonists of the androgen receptor (AR) signaling pathway (AID 743035; active = well fitted inhibition curve with a large enough effect in the signal ratio in the repeat runs, not every such curve was filed as active; the % refers to the signal ratio)
In short: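 Using qHTS, AR-UAS-bla GripTite HEK293 cells received compound, then R1881, and were cultured 16 h at 37C/5% CO2 before a 2 h room-temperature LiveBLAzer B/G FRET substrate step and fluorescence measurement.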

Sequence of Androgen receptor (Homo sapiens) (P10275 whole entry, looked up): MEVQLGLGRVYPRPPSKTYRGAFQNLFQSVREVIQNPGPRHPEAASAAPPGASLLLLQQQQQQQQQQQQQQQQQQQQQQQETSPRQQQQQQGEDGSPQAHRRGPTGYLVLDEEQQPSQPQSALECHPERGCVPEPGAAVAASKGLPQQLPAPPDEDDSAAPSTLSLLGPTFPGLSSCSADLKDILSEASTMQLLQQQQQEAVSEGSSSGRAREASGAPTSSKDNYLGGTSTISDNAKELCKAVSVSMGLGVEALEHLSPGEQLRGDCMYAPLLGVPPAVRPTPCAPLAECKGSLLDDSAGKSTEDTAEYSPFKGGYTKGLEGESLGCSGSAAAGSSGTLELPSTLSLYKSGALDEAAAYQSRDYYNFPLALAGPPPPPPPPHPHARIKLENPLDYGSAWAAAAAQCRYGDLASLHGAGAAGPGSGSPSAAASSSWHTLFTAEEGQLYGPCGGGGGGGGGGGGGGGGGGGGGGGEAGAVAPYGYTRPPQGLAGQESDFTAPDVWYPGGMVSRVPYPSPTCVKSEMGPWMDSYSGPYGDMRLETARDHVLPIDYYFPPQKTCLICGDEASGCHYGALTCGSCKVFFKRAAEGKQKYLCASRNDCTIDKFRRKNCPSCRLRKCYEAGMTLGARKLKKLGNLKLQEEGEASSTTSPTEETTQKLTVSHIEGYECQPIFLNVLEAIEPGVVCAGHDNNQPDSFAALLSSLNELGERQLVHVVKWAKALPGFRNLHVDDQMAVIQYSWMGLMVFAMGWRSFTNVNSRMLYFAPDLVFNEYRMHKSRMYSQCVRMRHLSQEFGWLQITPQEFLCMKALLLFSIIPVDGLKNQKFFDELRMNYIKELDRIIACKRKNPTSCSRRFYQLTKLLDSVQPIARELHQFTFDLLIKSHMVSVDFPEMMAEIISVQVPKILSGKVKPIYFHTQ
Sequence of Aromatase (Homo sapiens) (P11511 whole entry, looked up): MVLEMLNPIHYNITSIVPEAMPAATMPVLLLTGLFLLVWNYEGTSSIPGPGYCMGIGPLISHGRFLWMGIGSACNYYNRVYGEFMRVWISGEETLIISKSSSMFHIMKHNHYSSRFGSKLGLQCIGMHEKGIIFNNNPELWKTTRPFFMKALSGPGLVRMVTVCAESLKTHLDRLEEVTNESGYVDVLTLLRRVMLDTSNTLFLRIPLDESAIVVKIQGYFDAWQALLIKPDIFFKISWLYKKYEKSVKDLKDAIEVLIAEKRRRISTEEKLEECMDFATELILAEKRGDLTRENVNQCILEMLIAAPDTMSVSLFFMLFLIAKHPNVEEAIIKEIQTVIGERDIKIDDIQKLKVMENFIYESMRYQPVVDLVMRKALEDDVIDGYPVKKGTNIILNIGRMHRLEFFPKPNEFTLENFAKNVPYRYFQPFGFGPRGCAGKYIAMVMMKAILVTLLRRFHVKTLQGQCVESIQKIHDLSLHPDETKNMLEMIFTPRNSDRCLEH
Sequence of Estrogen receptor (Homo sapiens) (P03372 whole entry, looked up): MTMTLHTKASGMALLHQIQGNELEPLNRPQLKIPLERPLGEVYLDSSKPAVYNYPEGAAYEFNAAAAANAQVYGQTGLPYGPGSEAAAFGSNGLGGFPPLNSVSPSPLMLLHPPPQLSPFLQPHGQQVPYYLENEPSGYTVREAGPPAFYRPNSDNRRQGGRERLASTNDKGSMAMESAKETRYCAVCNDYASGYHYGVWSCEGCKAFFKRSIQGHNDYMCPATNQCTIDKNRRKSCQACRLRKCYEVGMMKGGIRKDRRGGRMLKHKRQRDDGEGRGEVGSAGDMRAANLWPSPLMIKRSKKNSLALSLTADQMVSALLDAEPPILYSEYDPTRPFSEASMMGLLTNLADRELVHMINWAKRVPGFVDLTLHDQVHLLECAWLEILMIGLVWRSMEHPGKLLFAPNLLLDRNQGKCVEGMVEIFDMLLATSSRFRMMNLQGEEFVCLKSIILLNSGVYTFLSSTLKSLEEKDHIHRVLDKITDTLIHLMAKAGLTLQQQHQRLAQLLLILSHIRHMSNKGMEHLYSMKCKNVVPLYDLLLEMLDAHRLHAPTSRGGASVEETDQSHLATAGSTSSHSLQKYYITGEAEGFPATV

Row | Structure (SMILES) | Potency [1] | Potency [2] | Potency [3] | Potency [4] | Potency [5] | Potency [6] | Potency [7] | Potency [8] | Potency [9] | Potency [10] | Potency [11] | Potency [12] | Potency [13] | Potency [14] | Potency [15] | Potency (Aromatase (Homo sapiens)) | outcome [16] | Potency [17] | Potency [18] | Potency [19]
1 | O=C(O)COc1ccc(Cl)cc1 | inactive | inactive | inactive | inactive | inactive | inactive | inactive | inactive | inactive | inactive | inactive | inactive | inactive | inactive | inactive | inactive | – | – | – | –
2 | O=[N+]([O-])C(Br)(CO)CO | inactive | 8.41 µM (active) and 6.11 µM (active) | 18.8 µM (active) and 7.7 µM (active) | 26.6 µM (active) and 12.2 µM (active) | inactive | inactive | 23.7 µM (active) and 21.7 µM (active) | – | inactive | inactive | inactive | inactive | inactive | – | inactive | inactive | inactive | inactive | inactive | –
3 | CCBr | inactive | inactive | inactive | inactive | inactive | inactive | inactive | inactive | inactive | inactive | inactive | inactive | inactive | inactive | inactive | inactive | – | – | – | –
4 | C=CC(=O)OCC(C)C | inactive | inactive | inactive | inactive | inactive | inactive | inactive | inactive | inactive | inactive | inactive | inactive | inactive | inactive | inactive | inactive | – | – | – | –
5 | Cc1ccccc1C(=O)Nc1cccc(OC(C)C)c1 | inactive | 48.6 µM (active) | 30.6 µM (active) | 48.6 µM (active) | inactive | inactive | inactive | – | inactive | inactive | inactive | inactive | inactive | inactive | inactive | inactive | – | inactive | inactive | –
6 | COC(=O)C(C)N(C(=O)Cc1ccccc1)c1c(C)cccc1C (stereo not drawn) | inactive | 8.63 µM (active) | 9.69 µM (active) | 15.4 µM (active) | inactive | inactive | – | 61.1 µM (active) | inactive | inactive | inactive | inactive | inactive | – | inactive | inactive | – | inactive | – | –
7 | CCCCN(N=O)C(=N)N[N+](=O)[O-] | inactive | 17.6 µM (active) | 1.57 µM (active) | 2.79 µM (active) | inactive | inactive | 62.4 µM (active) | 49.6 µM (active) | inactive | – | inactive | – | – | – | inactive | – | inactive | inactive | – | inactive
8 | C/C(=C\c1ccccc1)[N+](=O)[O-] | 17.4 µM (active) | 5.45 µM (active) | 4.33 µM (active) | 4.33 µM (active) | 24.5 µM (active) | – | – | 6.86 µM (active) | – | 2.45 µM [cytotoxic] (active) | – | inactive | – | – | – | 19.3 µM (active) | – | inactive | 27.3 µM (active) | –
9 | C=CCOC(C)=O | inactive | inactive | inactive | inactive | inactive | inactive | – | inactive | inactive | inactive | inactive | inactive | inactive | inactive | inactive | inactive | inactive | inactive | inactive | inactive
10 | COP(=S)(OC)Oc1ccc([N+](=O)[O-])cc1Cl | inactive | inactive | inactive | inactive | inactive | – | – | – | inactive | – | inactive | inactive | inactive | inactive | – | inactive | – | inactive | inactive | –
11 | CC(=O)C(C)(C)C | inactive | 45 µM (active) | 3.18 µM (active) | 4.01 µM (active) | inactive | inactive | inactive | inactive | inactive | inactive | inactive | inactive | inactive | – | inactive | inactive | – | – | – | –
12 | CCOP(=S)(OCC)SCSCC | inactive | 54.5 µM (active) | 27.3 µM (active) | 48.6 µM (active) | inactive | inactive | inactive | inactive | inactive | inactive | inactive | inactive | 30.6 µM (active) | inactive | inactive | inactive | – | – | – | –
13 | CCCN(CCCl)c1c([N+](=O)[O-])cc(C(F)(F)F)cc1[N+](=O)[O-] | inactive | inactive | inactive | inactive | inactive | inactive | inactive | inactive | inactive | inactive | inactive | inactive | inactive | inactive | inactive | inactive | – | – | – | –
14 | O=C(C(Cl)(Cl)Cl)C(Cl)(Cl)Cl | inactive | inactive | inactive | inactive | inactive | inactive | – | inactive | inactive | inactive | inactive | inactive | inactive | – | inactive | inactive | inactive | inactive | inactive | inactive
15 | S=C=NCc1ccccc1 | inactive | inactive | inactive | inactive | inactive | inactive | inactive | – | – | – | inactive | – | – | – | inactive | inactive | inactive | inactive | inactive | –
16 | CCN(C)N=O | inactive | inactive | inactive | inactive | inactive | inactive | inactive | inactive | inactive | inactive | inactive | inactive | inactive | inactive | inactive | inactive | – | – | – | –
